Source: PubChem BioAssay (NCI)
This is part of a sample that, as a whole, favours compounds with a hit. Of some 79,000 tested, about 15% had one in any assay. Unmarked numbers belong to inactive results. The source made the active and inactive calls. Cut-off read from the data, not from the text of the source: active = growth inhibition above about 70%; inactive = the rest.

Experiment: NCI Yeast Anticancer Drug Screen. Data for the cln2 rad14 strain (AID 165);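 note: 0% = growth equal to vehicle treated cultures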
Conditions: S. cerevisiae cln2 rad14 strain, hits give high values
Procedure: Growth inhibition of yeast strains with defined genetic alterations is measured as a screen for potential anti-cancer activity. Selected strains with alterations in DNA damage repair or cell cycle control were exposed to compounds and growth inhibition was measured relative to vehicle treated controls. The strain used in this assay is cln2 rad14

[1] = at 5.0 µM (retest, dose inferred, filed as 0.5)
[2] = at 50.0 µM (retest, dose inferred, filed as 5.0)

Structure (SMILES) | growth inhibition [1] [%] | growth inhibition [2] | growth inhibition (at 50.0 µM)
O=C1C=CC(=O)N1c1ccccc1 (tested in a mixture with another compound) | -3 | 34% | 93.8% (active)
CCN(CC)CCNc1ccc(C)c2sc3ccc(OC)cc3c(=O)c12 | 16 | 87% (active) | 30.9%
CC(=O)CC(C)=NCCN=C(C)CC(C)=O.[Pd] | -5 | 41% | 53%
CCN(CC)CCCC(=O)Nc1cc(OC)cc2cccnc12 | 1 | -1% | -2.55%
CC(NNC(=S)NCc1ccccc1)c1cc2ccccc2cn1 (configuration not stated) | 3 | 79% (active) | 80% (active)
CC(=O)OC(C#N)CC(C)(C)/[N+]([O-])=[N+](\[O-])C(C)(C)CC(C#N)OC(C)=O (configuration not stated) | 14 | 61% | 3.2%
Clc1ccc(C(c2ccc(Cl)cc2)c2cncnc2)cc1 | 10 | 98% (active) | 89.2% (active)
OC(C(=Nc1ccccc1)c1ccccc1)c1ccccc1 (configuration not stated) | -3 | 98% (active) | 98.8% (active)
Cc1cccc2c1C(=O)N(CC[P+](c1ccccc1)(c1ccccc1)c1ccccc1)C2=O | 58 | 91% (active) | 35.3%
COc1ccc(-c2c(CO)cc(OC)c(OC)c2OC)c(CO)c1 | -2 | 10% | 98% (active)
Cc1cc2oc3c(ccc(=O)n3C)c(=O)c2c(C)c1Cl | 20 | 13% | 25.9%
COc1ccc(C(=O)Nc2ccccc2[N+](=O)[O-])cc1 | -14 | 5% | 48.5%
C=CCOC(=O)CC(O)C(=O)OCC=C (configuration not stated) | 1 | -9% | 13.8%
CCCCCCCCNc1ccc(Cl)cc1 | 25 | 94% (active) | 81.2% (active)
